For 20 compounds, growth inhibition, inhibition and outcome results are on record in PubChem BioAssay.

The inhibition is the drop in the measured response relative to a control, in per cent.

Test [1] is described as follows: antimalarial activity against Dd2 strain (AID 2302;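 active means growth inhibition above 50% at the single 2 µM test dose, taken to imply half-maximal potency below 2 µM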;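 further: 0% = DMSO untreated growth and 100% = chloroquine plus artemisinin killed control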). The conditions noted are these: P. falciparum Dd2 in RBCs, LDH growth readout, 72 h; at 2 µM; active compounds read high.
Test [2] is described as follows: human hepatoma cell viability loss – ATP luminescence, cytotoxicity control for P. falciparum antimalarial project, primary screen (AID 2303;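 active means inhibition above 50%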;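 further: 0% = DMSO wells and 100% = digitonin-killed cells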). The settings on record: HepG2 viability, 24-48 h, at 10 µM, active compounds read high.
Test [3] has as its target L-lactate dehydrogenase (Plasmodium falciparum (isolate CDC / Honduras)) (UniProt Q27743). As to the kind of experiment: PfLDH activity inhibition – cell lysate, 3D7 strain, counter-screen for P. falciparum growth inhibition project (AID 2304).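 Further: 0% = vehicle and 100% = reference inhibitor.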 The conditions noted are these: P. falciparum 3D7 crude extract, LDH APAD/NBT absorbance; at 2 µM; active compounds read high.
The nature of test [4]: inhibition of 3D7 malaria parasite growth – strain 3D7 (AID 2306).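 Further: 0% = DMSO wells and 100% = chloroquine plus artemisinin control wells.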 The conditions noted are these: P. falciparum 3D7 erythrocytic growth, LDH absorbance, 72 h; at 2 µM; active compounds read high.
For test [5], the target named is Calcium-dependent protein kinase 1 (Plasmodium falciparum (isolate 3D7)) (UniProt P62344). As to the kind of experiment: PfCDPK1 kinase inhibitors, biochemical, TCAMS library (AID 1159585; cut-off not given, nearly all actives have IC50 up to about 0.98 µM;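 further: inhibitors leave more ATP so luminescence rises with inhibition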). The settings on record: recombinant PfCDPK1, Kinase-Glo ATP depletion luminescence. (In Kinase-Glo more light means more ATP remaining.)
Test [6] has as its target Plasmodium falciparum protein kinase 6 (PK6, PF3D7_1337100) (UniProt Q8IDW1). Kind of test: PfPK6 kinase inhibitors, biochemical, TCAMS library (AID 1159586). The settings on record: recombinant PfPK6, Kinase-Glo ATP depletion luminescence.
For test [7], the target named is Protein kinase 7 (PK7), Plasmodium falciparum 3D7 (PF3D7_0213400) (UniProt Q7YTF7). As to the kind of experiment: inhibition of Plasmodium PK7 catalytic activity – biochemical, TCAMS antimalarial set, Kinase-Glo luminescence (AID 1159587). The conditions noted are these: recombinant PfPK7, Kinase-Glo ATP depletion luminescence.
Test [8] addresses Calcium-dependent protein kinase 4 (Plasmodium falciparum (isolate 3D7)) (UniProt Q8IBS5). As to the kind of experiment: PfCDPK4 kinase inhibitors, biochemical, TCAMS library (AID 1159588; cut-off not given, nearly all actives have IC50 up to about 0.91 µM). The settings on record: recombinant PfCDPK4, Kinase-Glo ATP depletion luminescence.

Unmarked numbers belong to inactive results. For some of these results: Potency and affinity values are given separately. Calls of active or inactive are those of the source. Unless noted, how the calls were made is not given here.

Chain of Plasmodium falciparum protein kinase 6 (PK6, PF3D7_1337100) (Q8IDW1 1-305): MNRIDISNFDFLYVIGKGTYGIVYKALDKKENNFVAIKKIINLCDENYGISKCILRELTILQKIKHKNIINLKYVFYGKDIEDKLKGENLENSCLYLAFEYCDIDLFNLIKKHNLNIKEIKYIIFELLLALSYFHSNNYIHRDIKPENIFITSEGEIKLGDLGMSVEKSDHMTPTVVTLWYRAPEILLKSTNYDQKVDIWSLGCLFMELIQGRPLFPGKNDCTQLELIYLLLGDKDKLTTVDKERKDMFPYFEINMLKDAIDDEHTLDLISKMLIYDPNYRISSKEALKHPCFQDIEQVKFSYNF
Chain of Protein kinase 7 (PK7), Plasmodium falciparum 3D7 (PF3D7_0213400) (Q7YTF7 1-343): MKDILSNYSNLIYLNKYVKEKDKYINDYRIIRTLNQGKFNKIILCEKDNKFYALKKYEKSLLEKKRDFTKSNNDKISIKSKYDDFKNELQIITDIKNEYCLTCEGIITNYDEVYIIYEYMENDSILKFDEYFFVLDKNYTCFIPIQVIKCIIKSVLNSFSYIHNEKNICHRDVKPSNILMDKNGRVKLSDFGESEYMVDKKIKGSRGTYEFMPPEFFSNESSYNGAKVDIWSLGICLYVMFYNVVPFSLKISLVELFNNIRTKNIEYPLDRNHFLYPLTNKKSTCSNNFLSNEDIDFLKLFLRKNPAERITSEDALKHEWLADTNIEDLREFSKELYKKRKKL
Chain of Calcium-dependent protein kinase 1 (Plasmodium falciparum (isolate 3D7)) (P62344 whole entry, looked up): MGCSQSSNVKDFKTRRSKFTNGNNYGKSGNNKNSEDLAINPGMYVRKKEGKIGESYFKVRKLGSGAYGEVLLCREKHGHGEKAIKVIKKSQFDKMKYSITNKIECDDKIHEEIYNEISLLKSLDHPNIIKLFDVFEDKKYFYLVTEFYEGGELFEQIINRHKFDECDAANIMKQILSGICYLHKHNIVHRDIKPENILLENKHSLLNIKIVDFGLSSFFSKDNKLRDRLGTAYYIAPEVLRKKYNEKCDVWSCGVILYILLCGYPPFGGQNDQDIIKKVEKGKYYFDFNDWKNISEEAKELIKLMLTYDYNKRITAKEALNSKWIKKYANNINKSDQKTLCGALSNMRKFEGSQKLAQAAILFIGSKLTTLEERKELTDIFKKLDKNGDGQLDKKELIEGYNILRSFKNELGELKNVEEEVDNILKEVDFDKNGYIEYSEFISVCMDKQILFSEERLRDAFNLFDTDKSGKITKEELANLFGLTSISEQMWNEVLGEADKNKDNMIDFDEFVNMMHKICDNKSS
Chain of L-lactate dehydrogenase (Plasmodium falciparum (isolate CDC / Honduras)) (Q27743 whole entry, looked up): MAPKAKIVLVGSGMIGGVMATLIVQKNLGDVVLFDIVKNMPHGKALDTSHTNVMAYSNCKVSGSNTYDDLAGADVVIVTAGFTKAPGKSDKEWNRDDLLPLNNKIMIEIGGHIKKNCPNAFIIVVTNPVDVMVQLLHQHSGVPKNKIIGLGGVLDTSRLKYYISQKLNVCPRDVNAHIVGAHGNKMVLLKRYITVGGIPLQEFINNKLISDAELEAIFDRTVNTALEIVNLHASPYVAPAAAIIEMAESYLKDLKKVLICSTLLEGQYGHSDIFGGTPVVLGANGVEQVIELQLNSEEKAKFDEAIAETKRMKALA
Chain of Calcium-dependent protein kinase 4 (Plasmodium falciparum (isolate 3D7)) (Q8IBS5 whole entry, looked up): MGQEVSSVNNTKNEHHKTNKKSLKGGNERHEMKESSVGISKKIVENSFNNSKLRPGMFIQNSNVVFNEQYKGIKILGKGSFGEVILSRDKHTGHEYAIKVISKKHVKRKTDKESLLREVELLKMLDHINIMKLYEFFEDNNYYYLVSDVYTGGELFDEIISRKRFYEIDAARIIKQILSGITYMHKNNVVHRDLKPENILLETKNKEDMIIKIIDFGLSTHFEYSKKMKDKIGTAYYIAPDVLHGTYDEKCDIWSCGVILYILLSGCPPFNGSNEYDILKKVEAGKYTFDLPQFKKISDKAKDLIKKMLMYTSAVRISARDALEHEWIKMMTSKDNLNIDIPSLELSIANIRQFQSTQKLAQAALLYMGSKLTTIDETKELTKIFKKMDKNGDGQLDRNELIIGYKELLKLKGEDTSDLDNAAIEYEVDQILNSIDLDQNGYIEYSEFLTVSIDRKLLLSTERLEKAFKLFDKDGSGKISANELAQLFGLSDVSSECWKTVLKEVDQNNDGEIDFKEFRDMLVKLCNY

For the compound `O=C(CCCCCNC(=O)c1ccc(O)c(-c2cccc(C(F)(F)F)c2)c1)NCCN1CCCCC1`, the growth inhibition was 0% in test [1] and 99% (active) in test [4]. The inhibition was -5% in test [2] and 4% in test [3]. Further, the outcome in test [5], in test [6], in test [7] and in test [8] was inactive.
As for `CN(C)CCNC(=O)c1ccc(-c2ccc3c(Nc4ccccc4)c(C(N)=O)cnc3c2)cc1`, the growth inhibition is 68% (active) in test [1] and 99% (active) in test [4]. Besides, the inhibition in test [2] is 9%; in test [3] it was 6%. The result in test [5], in test [6], in test [7] and in test [8] was inactive.
Regarding `CC1(C)N=C(N)N=C(N)N1OCCCOc1ccc(N)cc1`, the growth inhibition is 95% (active) in test [1] and 96% (active) in test [4]. For the same compound, the values for the inhibition in test [2] and in test [3] were 66% (active) and 1%, respectively. Also, the outcome in test [5], in test [6], in test [7] and in test [8] was inactive.
Regarding `CCOC(=O)C(C(C)=O)C(c1ccccc1)C(C(C)=O)C(=O)OCC` (stereo not given), the growth inhibition in test [1] is 14%; in test [4], 95% (active). Moreover, the inhibition in test [2] was 6%; in test [3], 2%. In addition, the outcome in test [5], in test [6], in test [7] and in test [8] was inactive.
With `CC1(C)N=C(N)N=C(N)N1c1ccc(I)cc1`, the growth inhibition in test [1] was 1%; in test [4] it was 92% (active). Besides, the results for the inhibition in test [2] and in test [3] were 16% and 1%, respectively. Also, the outcome in test [5], in test [6], in test [7] and in test [8] was inactive.
Turning to `O=C1C([N+](=O)[O-])=C(O)c2cccc(F)c21`, the growth inhibition is 13% in test [1] and 95% (active) in test [4]. Besides, the figures for the inhibition in test [2] and in test [3] were 9% and 0%, respectively. Besides, the outcome in test [5], in test [6], in test [7] and in test [8] was inactive.
On to `NC(N)=Nc1nc(-c2cccc(NC(=O)NCc3ccc(OC(F)(F)F)cc3)c2)cs1`, for which the figures for the growth inhibition in test [1] and in test [4] were 26% and 100% (active), respectively. Also, the inhibition in test [2] is -3%; in test [3], 4%. Besides, the outcome in test [5], in test [6], in test [7] and in test [8] was inactive.
As to `Cc1ccc(C)c(NC(=O)CC2C(=O)N(c3ccccc3)C(=S)N2Cc2ccco2)c1` (stereo not given), the growth inhibition was 99% (active) in test [1] and 101% (active) in test [4]. Also, the inhibition in test [2] is 9%; in test [3], -1%. Besides, the outcome in test [5], in test [6], in test [7] and in test [8] was inactive.
Turning to `CC1(C)N=C(N)N=C(N)N1c1ccc(Oc2ccc(Cl)cc2)c(Cl)c1`, the growth inhibition in test [1] was 20%; in test [4], 97% (active). Also, the inhibition in test [2] was 13%; in test [3] it was -2%. In addition, the outcome in test [5], in test [6], in test [7] and in test [8] was inactive.
For the compound `CC(CN(C)C)C(=O)Nc1ccc(-c2cccc(-c3nc4ccc(C(F)(F)F)cc4[nH]3)c2)cc1` (stereo not given), the growth inhibition is 85% (active) in test [1] and 101% (active) in test [4]. Moreover, the inhibition in test [2] was 30%; in test [3] it was -1%. The outcome in test [5], in test [6], in test [7] and in test [8] was inactive.
As to `Cc1ccc(-c2ccc3c(c2)C=C(C(=O)NC2CCN(CCNC(=O)c4cccs4)CC2)CCC3)cc1`, the growth inhibition in test [1] was 30%; in test [4], 90% (active). In addition, the inhibition in test [2] was 27%; in test [3] it was -1%. Also, the outcome in test [5], in test [6], in test [7] and in test [8] was inactive.
Regarding `Cc1c(S(=O)(=O)Nc2ccc3nccc(N4C[C@@H](C)N[C@@H](C)C4)c3c2)sc2ccc(Cl)cc12`, the values for the growth inhibition in test [1] and in test [4] were -4% and 92% (active), respectively. For the same compound, the values for the inhibition in test [2] and in test [3] were -8% and 5%, respectively. Further, the outcome in test [5], in test [6], in test [7] and in test [8] was inactive.
Consider `CCC(=O)N[C@@H]1CN[C@@H](C#Cc2cc3c(Nc4ccc(OCc5cccc(F)c5)c(Cl)c4)ncnc3s2)C1`, for which the growth inhibition was -5% in test [1] and 82% (active) in test [4]. In addition, the inhibition is 46% in test [2] and -3% in test [3]. The result in test [5], in test [6], in test [7] and in test [8] was inactive.
For the compound `COc1ccc(-c2nc(NC(=O)Cc3ccc(OC)c(OC)c3)sc2C)cc1`, the growth inhibition in test [1] was 22%; in test [4], 93% (active). Besides, the results for the inhibition in test [2] and in test [3] were 33% and -2%, respectively. Also, the outcome in test [5], in test [6], in test [7] and in test [8] was inactive.
Regarding `CC(=O)c1ccc(N2CCN(C(=O)Nc3ccc(Cl)cc3)CC2)cc1`, the growth inhibition in test [1] is 0%; in test [4], 97% (active). Besides, the values for the inhibition in test [2] and in test [3] were 4% and 0%, respectively. The outcome in test [5], in test [6], in test [7] and in test [8] was inactive.
For `Cc1[nH]c(C)c(-c2ccc(CCc3ccc(C(F)(F)F)cc3)nc2)c(=O)c1Cl`, the growth inhibition in test [1] and in test [4] was 97% (active) throughout. The figures for the inhibition in test [2] and in test [3] were 24% and 2%, respectively. In addition, the result in test [5], in test [6], in test [7] and in test [8] was inactive.
For `CN1CCc2cc(O)c(NS(=O)(=O)c3ccc(-c4ccc(Cl)cc4)cc3)cc2CC1`, the values for the growth inhibition in test [1] and in test [4] were 3% and 104% (active), respectively. Further, the inhibition is 7% in test [2] and 3% in test [3]. Besides, the result in test [5], in test [6], in test [7] and in test [8] was inactive.
Consider `CC(C)(C)c1cc(Cn2ccnc2)cc(C(C)(C)C)c1O`, for which the growth inhibition was 3% in test [1] and 85% (active) in test [4]. For the same compound, the figures for the inhibition in test [2] and in test [3] were 4% and -2%, respectively. Further, the outcome in test [5], in test [6], in test [7] and in test [8] was inactive.
For the compound `O=C(N1CCN(c2ccnc3cc4c(cc23)N(Cc2ccccc2)CC4)CC1)C(F)(F)F`, the growth inhibition in test [1] and in test [4] was 100% (active) each time. The values for the inhibition in test [2] and in test [3] were 8% and 3%, respectively. For the same compound, the result in test [5], in test [6], in test [7] and in test [8] was inactive.
As for `Cc1nc2nc(N)nc(N)c2c(C)c1Cc1ccccc1I`, the growth inhibition in test [1] was -5%; in test [4] it was 96% (active). The inhibition in test [2] is 63% (active); in test [3], 5%. Besides, the result in test [5], in test [6], in test [7] and in test [8] was inactive.
